Measurements: ChEMBL document CHEMBL4513216, “Probing the Open Global Health Chemical Diversity Library for Multistage-Active Starting Points for Next-Generation Antimalarials” (ACS Infect Dis, 2020)
Screen size: about 65,000 compounds; about 2,100 (3.2%) showed an effect of 50% or more. The median lay at about -52%. Only a selection was taken, and strong results are over-represented in it overall.

system: Plasmodium falciparum; assay: Screen against P. falciparum Asexual Blood Stage (ABS), at 5uM; format: functional, Dd2; conditions: tested at 5 uM

In order of falling INHIBITION:
1. Cc1cc(C)cc(CN2C[C@H]3COC[C@H](N4CCN(C)CC4)[C@H]3C2)c1  94.1%
2. c1cncc(N2CCCC3(CCN(CCN4CCCC4)CC3)C2)c1  92%
3. Clc1cc(CN2CCCN3CCCC3C2)c2ncccc2c1 (stereo unspecified)  89.5%
4. COc1ccccc1C1(NCc2c(C)nc3c(C)cccn23)CCCC1  89.2%
5. COc1cc(C)c(-c2ccc(F)c3c2OC(CN)C3)cc1C (stereo unspecified)  83.8%
6. CCC(C)N1CCC(Oc2ccc(C(=O)NCCN(C)C)cc2Cl)CC1 (stereo unspecified)  79.7%
7. Cc1cc(NCCN)nc(-c2ccccc2O)n1  79.2%
8. CCCn1ncc(CN2CCCC(C(=O)c3ccc(Cl)cc3C)C2)c1C (stereo unspecified)  78.4%
9. CCc1nc(N)nc(N2CCCC3(CCN(C)CC3)CC2)c1C  76.1%
10. Cc1cnccc1N1CCN(C[C@]2(O)CCCN3CCCC[C@@H]32)CC1  75%
11. COc1ccc(CN2C[C@@H]3COC[C@@H](N4CCN(C)CC4)[C@@H]3C2)cc1  73.9%
12. Cc1cc(N2CCCC(c3[nH]ncc3Cc3ccccc3)C2)nc(N)n1 (stereo unspecified)  73.6%
13. CCn1ncc(CN2CCCC(C(=O)c3ccc(Cl)cc3)C2)c1C (stereo unspecified)  70.5%
14. CC1CN(CC2CCCC2)CCN1c1ccc2nncn2n1 (stereo unspecified)  70.4%
15. CC(C)N1CCCC(C(=O)N2CCN(c3nsc4ccccc34)CC2)C1 (stereo unspecified)  70.4%
16. CCCn1ncc(CN2CCCC(C(=O)c3ccc(SC)cc3)C2)c1C (stereo unspecified)  65.8%
17. Cc1c(CN2CCCC(C(=O)c3ccc(C(C)(C)C)cc3)C2)cnn1C (stereo unspecified)  57.9%
18. c1cncc(N2CCOCC3(CCCN(Cc4cccs4)C3)C2)c1 (stereo unspecified)  55.5%
19. COc1ccc(C(=O)C2CCCN(Cc3cnn(C)c3C)C2)c(OC)c1 (stereo unspecified)  39.5%
20. CC(C)N1[C@H](CN(C)C)C[C@@H]2CN(c3ncc(F)cn3)CC[C@@H]21  25.4%
21. Cc1nc(C)c(C)c(N2CCC3(CCN(C)C3)C2)n1 (stereo unspecified)  19.5%
22. Cc1cc(-c2cnc(N3CCCC3)nc2C(C)C)on1  10.2%
23. Cc1ccc(N2C[C@@H]3OCCN(Cc4c(C)noc4C)[C@@H]3C2)nn1  6.3%
24. CN1CCN([C@H]2COC[C@@H]3CN(Cc4cccnc4)C[C@@H]32)CC1  -11.2%
25. Cc1ccc(N2CCO[C@H]3CN(CC4CC4)C[C@H]32)nn1  -15.6%
26. c1cnc(N2CCOCC3(CCCN(Cc4cccs4)C3)C2)nc1 (stereo unspecified)  -15.6%
27. Cc1cc(CN2C[C@@H]3COC[C@]3(CNC(=O)N3CCCC3)C2)no1  -22.5%
28. c1cncc(N2CCCC3(CN(Cc4cccs4)CCO3)C2)c1 (stereo unspecified)  -22.7%
29. Cc1ccc(C(=O)N2C[C@@H]3CCN(C(C)C)C[C@@H]3C2)cn1  -25%
30. CC(C)c1cc(N2CCCC3(CCN(C)C3)C2)ncn1 (stereo unspecified)  -28.1%
31. Cc1cc(Cl)ccc1C(=O)C1CCCN(Cc2cnc(N(C)C)s2)C1 (stereo unspecified)  -28.8%
32. Cc1nc(C2(NCC(=O)NC(=O)NCC(F)(F)F)CCCCC2)no1  -29.3%
33. Cn1cc(CN2CCC[C@]3(C[C@@H](Oc4ccccn4)CO3)C2)cn1  -29.6%
34. c1cncc(N2CCOCC3(CN(Cc4cccs4)CCO3)C2)c1 (stereo unspecified)  -41%
35. Cc1cccc2cc(CN3CCCN4CCC[C@H]4C3)c(=O)[nH]c12  -45.3%
36. COc1ccc(CN2C[C@H]3CN(c4cncnc4)C(=O)[C@H]3C2)cc1  -49.1%
37. Cc1cccnc1N1CC2(CCN(Cc3cccnc3)C2)C1  -50.1%
38. O=C(Nc1ccccc1)[C@H]1CN2CCC1C[C@@H]2Cn1cc(CO)nn1 (stereo partly specified)  -50.4%
39. O[C@@]1(CNCCCNc2cccnc2)CCCN2CCCC[C@@H]21  -52.8%
40. CN1CCO[C@H]2CN(C(=O)c3ccncc3F)C[C@H]21  -54.5%
41. O=C1CSC(c2ccc(O)c(Cl)c2)c2c(n(C3CCOCC3)[nH]c2=O)N1 (stereo unspecified)  -57.7%
42. O=C1CC2(CCN(CC3CC3)C2)CN1c1cccnc1 (stereo unspecified)  -58.5%
43. Cc1nc(CN2CC[C@H]3C[C@H](c4ccncn4)O[C@@H]3C2)cs1  -62.5%
44. Cc1c(CC(=O)N2CCN(CC(F)(F)F)CC2)nnn1-c1ccccc1  -74%
45. Cn1ncc2c1NC(=O)CSC2c1ccccc1Cl (stereo unspecified)  -82.5%
46. O=C(C[C@@H]1COC[C@H]2CN(Cc3ccncc3)C[C@@H]12)N1CCCC1  -88%
47. CNc1ncccc1CN1CCN2CCN(C)CC2C1 (stereo unspecified)  -92.1%
48. Cc1cccc(CN2CC[C@@H]3[C@@H]2CCN3C(=O)c2ccno2)n1  -100%
49. COCCNC(=O)C[C@@H]1COC[C@H]2CN(Cc3cccnc3)C[C@@H]12  -103%
50. N#CC1(c2ccccc2)CCN(C(=O)C2CCCN(C(N)=O)C2)CC1 (stereo unspecified)  -142%
51. COCCNC(=O)[C@@]12CCO[C@@H]1CCN(Cc1c(C)noc1C)C2  -191%
